63 molecules from PubChem BioAssay AID1376 (SRMLSC, 2008) can be followed below.

SMILES strings stand for the structures. Out of some 220,000 compounds screened, about 530 (0.24%) were called active. Cut-off read from the data, not from the text of the source: active = inhibition above about 13%; inconclusive = no clear call, values can overlap the other calls; inactive = below that. The full list was thinned out, with actives kept by preference. Potency and affinity values are given separately.

Bifunctional protein GlmU (Mycobacterium tuberculosis (strain ATCC 25618 / H37Rv)), sequence (P9WMN3 whole entry, looked up): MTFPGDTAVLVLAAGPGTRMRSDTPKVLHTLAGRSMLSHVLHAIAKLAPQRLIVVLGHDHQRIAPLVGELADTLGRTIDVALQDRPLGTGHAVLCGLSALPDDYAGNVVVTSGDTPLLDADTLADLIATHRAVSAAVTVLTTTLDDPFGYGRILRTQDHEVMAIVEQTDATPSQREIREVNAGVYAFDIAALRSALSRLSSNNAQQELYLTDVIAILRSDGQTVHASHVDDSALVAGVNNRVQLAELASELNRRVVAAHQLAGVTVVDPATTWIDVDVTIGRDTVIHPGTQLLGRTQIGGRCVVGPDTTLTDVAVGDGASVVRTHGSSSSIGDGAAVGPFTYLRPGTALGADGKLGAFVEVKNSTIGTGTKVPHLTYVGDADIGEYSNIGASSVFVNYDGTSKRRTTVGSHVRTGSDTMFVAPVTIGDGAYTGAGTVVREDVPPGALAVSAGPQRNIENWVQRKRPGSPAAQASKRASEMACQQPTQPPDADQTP

This assay addresses Bifunctional protein GlmU (Mycobacterium tuberculosis (strain ATCC 25618 / H37Rv)) (UniProt P9WMN3). The experiment in a line: inhibition of mycobacterial GlmU enzyme – biochemical, glucosamine-1-phosphate acetyltransferase (AID 1376).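 Note: 0% = complete reaction with vehicle and 100% = reaction without substrate.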 As to conditions: M. tuberculosis GlmU acetyltransferase enzyme assay; stronger effect = higher value;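 tested at 30 µM in the primary screen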.
Regarding `Cc1ccc(SC(C)c2nc(-c3cccnc3)no2)cc1` (stereo not drawn), the inhibition – broadly, the change of the read-out against control, counted positive when it falls – is -3.18% (inactive). With `O=C(N/N=C1/CCS(=O)(=O)c2ccc(F)cc21)c1ccccn1`, the inhibition is -0.55% (inactive).

Regarding `Cc1ccc(NC(=O)NCc2c(C)nn(C)c2C)cc1Cl`, the inhibition is 2.69% (inactive).

Regarding `CCN1C(=O)/C(=C\c2ccc([N+](=O)[O-])s2)C(=O)NC1=S`, the inhibition was 92.2% (active). For `Cc1cc(C)n2nc(C(=O)NCc3ccccc3)nc2n1` the value was -3.46% (inactive). Then `Cc1nc2c(c(=O)[nH]1)C(c1ccccc1Cl)c1c(c3ccccc3oc1=O)O2` (stereo not drawn), with 2.13% (inactive). For the molecule `COc1ccc(N2C(=O)CC(C3CCCO3)C2=O)cc1` (stereo not drawn), the inhibition was 6.39% (inactive). Then `O=C(O)c1ccccc1/C=N/NC(=O)C1CCCCC1`, with 1.79% (inactive). Then `O=C1CCN(S(=O)(=O)c2ccccc2)CCN1CCOCc1ccc(F)cc1`, with -0.16% (inactive); and `O=C(CCC(=O)c1ccc(Oc2ccccc2)cc1)Nc1cccc(Cl)c1`, with 3.77% (inactive). For `Cc1ccc(/C=C2/NC(=O)N(Cc3ccccc3)C2=O)o1` the value was -1.11% (inactive). Consider `CN(C)S(=O)(=O)c1cccc(NC(=S)N/N=C/c2cc(Br)ccc2O)c1`, for which the inhibition was -0.84% (inactive). Then `Cn1cccc1/C=C1\C(=O)NC(=O)N(Cc2ccccc2)C1=O`, with 13.2% (active); and `O=C(O)C1CCCCC1C(=O)Nc1ccccc1F` (stereo not drawn), with 13.6% (active).

As for `O=C1CN(c2ccc(Cl)cc2)C(=O)CN1NC(=S)Nc1ccc(Cl)cc1`, the inhibition is -0.02% (inactive).

`Cc1cc(C(=O)CS(=O)(=O)c2ccccc2)cc(C)c1OC(=O)N(C)C`: the inhibition was 0.59% (inactive). Consider `CCN(CC)c1ccc(/C=N/N2CCN(Cc3ccccc3)CC2)c(O)c1`, for which the inhibition is -0.12% (inactive). In the case of `CCOC(=O)CC1C(=O)NCCN1C(=O)Nc1ccccc1` (stereo not drawn), the inhibition is -2.01% (inactive). For `O=C(O)C1C2C=CC(C2)C1C(=O)N1CCOCC1` (stereo not drawn), the inhibition is -2.63% (inactive). Then `CC(C)(C)NC(=S)Nc1ccc(Br)cc1`, with 1.07% (inactive); and `Cc1nn(Cc2c(Cl)cccc2Cl)c(C)c1NC(=O)CCCn1nc([N+](=O)[O-])c(Cl)c1C`, with 0.47% (inactive); and `CCN1CCN(c2cc(C)c3cc(NC(=O)c4ccccc4F)ccc3n2)CC1`, with -4.15% (inactive). Then `COc1cccc(C2/C(=C(\O)c3ccc4c(c3)OCO4)C(=O)C(=O)N2CCN(C)C)c1OC` (stereo not drawn), with 1.43% (inactive); and `O=C1c2ccccc2C(=O)N1/N=C/c1ccc(O)c(O)c1O`, with 10.8% (inactive); and `Cc1nc(NC(=O)C2CC2)sc1C`, with -0.38% (inactive). Consider `O=C(O)c1ccc2c(c1)C1C=CCC1C(c1ccncc1)N2` (stereo not drawn), for which the inhibition is -9.79% (inactive).

With `Cc1c(-c2ccco2)[n+](=O)c2c(n1[O-])CCCCC2`, the inhibition is 3.97% (inactive). For `OC(COc1ccc(Br)cc1)CN1CCOCC1` (stereo not drawn) the value was -1.6% (inactive). With `CCOc1ccc(NC(=O)C2=C(C)C(=O)OC23CCC(C)CC3)cc1` (stereo not drawn), the inhibition was 3.82% (inactive).

On to `CCN(CCNC(=O)Cn1cc2c(n1)CCCC2)c1ccccc1`, for which the inhibition is -0.86% (inactive). As for `O=C(O)CCCN1C(=O)/C(=C\c2ccco2)SC1=S`, the inhibition was 23.1% (inactive).

For `CC(=O)c1c(C)[nH]c(C(=O)COC(=O)CCCOc2ccccc2)c1C`, the inhibition is 7.27% (inactive). Then `Cc1cc(C(=O)CSc2n[nH]c(N)n2)c(C)n1-c1ccc(F)cc1`, with 13% (active); and `O=C(O)C(Cc1ccccc1)N1C(=O)/C(=C/c2cccc3ccccc23)SC1=S` (stereo not drawn), with 3.53% (inactive); and `NC(=O)c1ccc(-n2nnnc2Oc2ccc(Br)cc2)cc1`, with -0.77% (inactive). Then `Oc1cccc(/C=N/NC(=S)Nc2cccnc2)c1O`, with 5.05% (inactive). Then `CCN(CC)C(=O)CSc1nc2ccccc2c(=O)n1CC1CCCCC1`, with 13.3% (active). Take `CC(C)Cn1c(-c2csc(C(C)C)c2)n[nH]c1=S`: the inhibition is -2.74% (inactive). For `COc1ccccc1/C=N/NC(=O)C(=O)NCc1cccnc1` the value was 3.16% (inactive).

For `COc1ccc(F)cc1S(=O)(=O)Nc1ccc2c(c1)OCCO2`, the inhibition is 2.41% (inactive). For `CCCCNC(=O)CNC(=S)N(CCCN1CCOCC1)Cc1cccs1` the value was 3.25% (inactive); for `CCC(C)NS(=O)(=O)c1ccc(S(=O)(=O)N(CCc2ccc(OC)c(OC)c2)Cc2cccs2)cc1` (stereo not drawn), -1.89% (inactive). For `Cc1ccc(-n2nc3c(c2NC(=O)c2cccs2)CSC3)cc1` the value was 19.6% (active); for `COc1ccccc1C(=O)NCc1n[nH]c(=S)n1Cc1ccccc1`, 0.36% (inactive); for `CCCCCC/C(C)=C1/SC(=S)NC1=O`, -3.54% (inactive). Then `CC(=O)c1ccc(NC(=O)c2ccc3nc(-c4ccco4)c(-c4ccco4)nc3c2)cc1`, with 14.4% (active). In the case of `COc1cc(C(Nc2ccc(S(=O)(=O)N3CCC(C)CC3)cc2)C(=O)NCC2CCCO2)cc(OC)c1OC` (stereo not drawn), the inhibition is 0.15% (inactive).

Turning to `O=C(O)C1CC1c1ccc(Br)cc1` (stereo not drawn), the inhibition was 2.18% (inactive).

As for `CCCNC(=O)c1ccc(Cn2cc(C(F)(F)F)ccc2=O)cc1`, the inhibition is 0.72% (inactive). Then `CCN(CC)CCOC(c1ccccc1)c1ccc(C)cc1` (stereo not drawn), with 13.5% (active); and `O=C1C(Cl)=C(Nc2ccc(F)cc2)C(=O)N1CCc1ccccc1`, with -4.15% (inactive); and `COc1cc(O)c(C(CCN2CCCC2)c2cc(OC)c(OC)c(OC)c2)c(OC)c1` (stereo not drawn), with 1.11% (inactive). For `COc1ccc2c(c1)CCc1c(C(=O)N3CCOCC3)noc1-2`, the inhibition is 13.8% (active). Take `CC(=O)Nc1cccc(NC(=O)CSc2ccc(C(F)(F)F)cc2[N+](=O)[O-])c1`: the inhibition was 1.81% (inactive). For `Cn1c(=O)c([N+](=O)[O-])c(NCc2ccc3c(c2)OCO3)c2ccccc21` the value was 0.57% (inactive); for `CC(=O)CSc1ccc(-c2nc3cc(C)c(C)cc3[nH]2)cn1`, 8.32% (inactive). On to `O=C(N/N=C/C=C/c1ccc(Br)cc1)C(O)c1ccccc1` (stereo not drawn), for which the inhibition is -4.11% (inactive). On to `Cc1cc(=O)n2[nH]c(=O)c(N=Nc3ccccc3)c2[nH]1`, for which the inhibition is 4.01% (inactive). Then `COC(=O)CCN(C(=O)c1cc([N+](=O)[O-])cc([N+](=O)[O-])c1)c1ccccn1`, with 9.11% (inactive). As to `CC(=O)Nc1ccc(/C=C(\C#N)C(=O)NC2CCCCC2C)cc1` (stereo not drawn), the inhibition was 3.98% (inactive). In the case of `O=c1/c(=C\c2cc([N+](=O)[O-])cc([N+](=O)[O-])c2O)sc2nc3ccccc3n12`, the inhibition is 33.8% (active). Turning to `CC(=O)n1cc(/C=N/NC(N)=S)c2ccccc21`, the inhibition is -6.26% (inactive). For the molecule `O=C(Nc1cccc(NC(=O)c2nccc3ccccc23)c1)c1ccco1`, the inhibition was -1.26% (inactive).
